# Screening results (PubChem)
# The entries come from a sample that favours hits as a whole.
# Methyltransferases = Primary Screen for Target Class Profiling of Small Molecule Inhibitors of Methyltransferases | calls only at 40 µM | purified enzyme, MTase-Glo SAH luminescence; hits give low values | actives 3.9% (n = 25,000); call rule not given here
#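 Each enzyme was reacted with SAM and its substrate, with compounds tested once at 40 uM; SAH formed was read by MTase-Glo luminescence.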
# * marks the source's active call; other numbers are inactive results; i = inactive; + = active, no number; ! = a repeat was not active. On the % scale 0 is the no-effect control and ±100 the full control effect.
SMILES,Methyltransferases
CC(=O)Nc1c2n(c3ccccc13)CC(C)(C(=O)NC1CCCC1)N(C1CCC(C)CC1)C2=O (centres undefined),i
CCOc1ccc(C(=O)Cn2nc3n(C(C)C)c(=O)c4ccc(C(=O)NC5CCCC5)cc4n3c2=O)cc1,i
COc1cc2nc(N3CCCCC3)nc(NC3CCN(C)CC3)c2cc1OC,+!
Cc1cc(N2CCOCC2)ccc1Nc1nc(NC2CCCCC2)c2[nH]cnc2n1,+
Cc1cc2c(cc1NS(=O)(=O)c1ccc3c(c1)n(C)c(=O)n3C)n(C)c(=O)n2C,i
O=C(Cn1nc2nc(Nc3ccc(F)cc3)ccn2c1=O)Nc1ccccc1F,i
COc1cccc(CN2C(=O)c3ccc(-c4ccco4)n3CC2(C)C(=O)NCc2ccc(Cl)cc2)c1OC (centres undefined),i
COc1cccc(CN2C(=O)CSc3c(c4ccccc4n3C)C2C(=O)NCCC(C)C)c1 (centres undefined),i
NCC(O)(CS(=O)(=O)O)c1ccc(Cl)cc1 (centres undefined),i
Cc1ccc(NC(=O)Cn2nc3n(C(C)C)c(=O)c4ccc(C(=O)NC5CCCC5)cc4n3c2=O)c(C)c1,i
CC(C)Oc1ccc(CN2C(=O)c3cc(C4CC4)nn3CC2(C)C(=O)NC2CCCCCC2)cc1 (centres undefined),i
Nc1ncnc2c1c(-c1cnc3[nH]ccc3c1)nn2C1CCCC1,+
CCCn1c(=O)c2ccccc2n2c(=O)n(Cc3cccc(Cl)c3)nc12,i
Cc1ccc(N2C(=O)c3cc4ccccc4n3CC2(C)C(=O)NC2CCCC2)cc1Cl (centres undefined),i
CC1(C(=O)NCc2ccccc2)Cn2c(cc3ccccc32)C(=O)N1C1CC1 (centres undefined),i
COc1ccc(NC(=O)CSc2nnc3n(CCc4ccccc4)c(=O)c4ccccc4n23)cc1,i
CN(C)C/C=C/C(=O)Nc1ccc(C(=O)Nc2cccc(Nc3ncc(Cl)c(-c4c[nH]c5ccccc45)n3)c2)cc1,+
CCCCCNC(=O)c1ccc2c(=O)nc3c(-c4cccc(F)c4)n[nH]n3c2c1,i
CCN1C(=O)c2cc(C(=O)Nc3ccc(C)cc3)nn2CC1(C)C(=O)NC1CCCC1 (centres undefined),i
COc1cc2c(NC3CCN(C(C)C)CC3)nc(C3CCCCC3)nc2cc1OCCCN1CCCC1,+!
Cc1ccccc1N1C(=O)c2cc(C(C)(C)C)nn2CC1(C)C(=O)NC1CCCCC1 (centres undefined),i
CCOC(=O)c1cc2n(n1)CC(C)(C(=O)NCc1ccccc1)N(Cc1ccc(F)cc1)C2=O (centres undefined),i
CCCn1c(=O)c2cc(F)ccc2n2c(SCC(=O)NCc3ccc(C)cc3)nnc12,i
CN(C)CCC[C@]1(c2ccc(F)cc2)OCc2cc(C#N)ccc21,+
CC(C)c1cc2n(n1)CC(C)(C(=O)NC1CCCCCC1)N(c1ccc(Cl)cc1)C2=O (centres undefined),i
SMILES,Methyltransferases
CC(C)c1nc(-c2ccc(NC(=O)Nc3cccc(C(F)(F)F)c3)c3ccccc23)c2c(N)nccn12,+
Cc1cccc(Cn2nc3n(C)c(=O)c4ccc(C(=O)NC5CCCCC5)cc4n3c2=O)c1,i
OC[C@H]1O[C@@H](n2cnc3c(NCc4ccc(O)cc4)ncnc32)[C@H](O)[C@@H]1O,i
COc1ccc(CN2C(=O)c3nc4ccccc4n3CC2(C)C(=O)NC2CCCCCC2)cc1 (centres undefined),i
CC(C)Cn1c(=O)c2ccc(C(=O)NC(C)C)cc2n2c(=O)n(Cc3c(F)cccc3Cl)nc12,i
CC1(C)N=C(c2ccccc2)C(=O)N1CC(=O)N1CCN(c2ccccc2F)CC1,i
CC1(C(=O)NC2CCCCCCC2)Cc2ccccc2C(=O)N1Cc1cccs1 (centres undefined),i
CC1(C(=O)NC2CCCC2)Cn2c(cc3ccccc32)C(=O)N1Cc1cccs1 (centres undefined),i
O=C(CCc1nnc2n(CCc3ccccc3)c(=O)c3ccccc3n12)N1CCC(N2CCCCC2)CC1,+
CCCn1c(=O)c2cc(F)ccc2n2c(SCC(=O)Nc3ccc(C)cc3C)nnc12,i
O=C(O)CNC(=O)C(CS)Cc1ccccc1 (centres undefined),+
CCOc1ccccc1NS(=O)(=O)c1cc2[nH]c(=O)[nH]c2cc1Cl,i
CCOC(=O)CNC(=O)C1(C)Cn2c(ccc2-c2ccco2)C(=O)N1Cc1cc(OC)ccc1OC (centres undefined),i
CC(=O)NC(Cc1ccccc1)C(=O)NC(C(=O)O)C(C)C (centres undefined),i
